Activity calls are given as the source filed them.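 How the source made its calls, unless noted: active means NADPH fluorescence slope more negative than the mean of all samples by about 3 SD, 99.7% confidence; inactive means the rest.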
Legend:
[1] = inhibitors of TNFa-induced NFkB p65 translocation, primary screen, imaging, HUVEC, MLSMR starter and 10KST1 sets (AID 438;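 active means inhibition above 20% together with a positive visual image hit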;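 further: compound added about 3h40 before a 20 min TNFalpha stimulation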;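 on inhibition: signal is the nuclear over cytoplasmic p65 intensity ratio per well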); conditions: HUVEC TNFa-induced p65 nuclear translocation; cell count: measured here: nuclei count (cytotoxicity indicator), at 2.08 µM; inhibition: at 2 µM, stronger effect = higher value, 0% TNFa-plus-vehicle, 100% no-TNFa wells
[2] = inhibitors of mutant huntingtin aggregation, primary screen, imaging, exon1htt(103Q)mCFP cells, high-content imaging (AID 483;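 active means visual image review flags a hit and inhibition of aggregation exceeds 20%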;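 further: compound exposure lasted 3 days before fixation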;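 on nuclei count: percent of the per-plate median nuclei count of sample wells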); conditions: exon1htt(103Q)mCFP cell line, aggregate imaging, at 2 µM; inhibition of aggregation: stronger effect = higher value; nuclei count: measured here: cell count, toxicity
[3] = inhibitors of E-selectin induction by TNFa, primary screen, imaging, HUVEC, immunofluorescence, MLSMR starter and 10KST1 sets (AID 487;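 active means visually confirmed hit in the image check and inhibition above 20%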;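 on inhibition: signal is fraction of cell area covered by stained E-selectin grains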;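 on nuclei count: 100% = median nuclei count of all wells on the same plate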); conditions: HUVEC TNFalpha-induced E-selectin immunofluorescence imaging, at 2 µM; inhibition: stronger effect = higher value; nuclei count: measured here: cell number, toxicity
[4] = biological target: Voltage-gated potassium channel subunit beta-2 (Rattus norvegicus) (UniProt P62483); experiment: KvBeta enzyme negative modulators, primary screen, biochemical, NADPH fluorescence (AID 622;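 active means fluorescence slope higher than the sample average by over 3 SD, cut at about -0.22 in these data, passing the limit was not always enough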;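 further: slope of raw intensity against log time taken from 70 to 1610 s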); conditions: recombinant KvBeta, 4-cyanobenzaldehyde reduction, at 10 µM, stronger effect = higher value
Voltage-gated potassium channel subunit beta-2 (Rattus norvegicus), sequence (P62483 whole entry, looked up): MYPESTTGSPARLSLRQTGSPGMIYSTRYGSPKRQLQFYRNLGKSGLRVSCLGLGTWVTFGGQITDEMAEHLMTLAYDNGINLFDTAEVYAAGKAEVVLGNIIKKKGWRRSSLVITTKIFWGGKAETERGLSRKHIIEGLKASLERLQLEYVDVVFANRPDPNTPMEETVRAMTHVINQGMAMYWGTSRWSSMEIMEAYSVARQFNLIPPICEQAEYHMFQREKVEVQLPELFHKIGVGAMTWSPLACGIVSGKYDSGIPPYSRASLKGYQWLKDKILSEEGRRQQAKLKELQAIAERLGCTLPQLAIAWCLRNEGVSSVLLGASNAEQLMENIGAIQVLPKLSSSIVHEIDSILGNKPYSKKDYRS

[5] = biological target: Voltage-gated potassium channel subunit beta-2 (Rattus norvegicus) (UniProt P62483); experiment: KvBeta positive modulators, primary screen, biochemical, NADPH fluorescence (AID 623); conditions: Recombinant KvBeta, NADPH fluorescence decrease slope, 10 min; at 10 µM; stronger effect = lower value;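 further: fluorescence intensity change per second fitted from 20 to 320 s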
[6] = biological target: Alpha-2C adrenergic receptor (Homo sapiens) (UniProt P18825); experiment: modulators of alpha2C/GIRK thallium flux, primary screen, cell-based, HEK293 alpha2C/GIRK1/2 (AID 624;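 active means fluorescence slope after compound addition differing from the mean of all screened samples at 99.7% confidence, in either direction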;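 further: slope of fluorescence ratio to pre-addition baseline per second over 15 to 24 s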); conditions: thallium flux BTC fluorescence, at 10 µM, actives lie on both sides
Alpha-2C adrenergic receptor (Homo sapiens), sequence (P18825 whole entry, looked up): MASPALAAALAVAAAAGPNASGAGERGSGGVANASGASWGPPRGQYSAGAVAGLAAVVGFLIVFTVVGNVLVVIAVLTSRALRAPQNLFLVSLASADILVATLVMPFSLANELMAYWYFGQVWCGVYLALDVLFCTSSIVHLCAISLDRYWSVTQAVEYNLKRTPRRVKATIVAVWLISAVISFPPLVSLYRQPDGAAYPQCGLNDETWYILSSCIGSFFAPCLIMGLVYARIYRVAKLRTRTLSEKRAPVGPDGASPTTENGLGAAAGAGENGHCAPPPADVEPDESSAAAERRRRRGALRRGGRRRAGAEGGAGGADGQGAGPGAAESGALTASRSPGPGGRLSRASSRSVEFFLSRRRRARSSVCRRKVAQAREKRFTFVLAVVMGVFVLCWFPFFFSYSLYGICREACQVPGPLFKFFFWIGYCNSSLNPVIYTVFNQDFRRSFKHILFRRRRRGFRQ

[7] = inhibitors of Sendai virus-induced IRF3 signaling, primary screen, TLR/RLR signaling modifier project, cell-based, Sendai virus stimulus, luciferase, 10K MLSCN set (AID 602276;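 active means inhibition at or above 50% at 10 µM; inactive means inhibition below 50%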;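 further: firefly luciferase from ISG56 promoter only with Renilla not read in this screen; 0% = Sendai virus plus DMSO and 100% = medium plus DMSO without virus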); conditions: HEK293 RL24 IRF3 luciferase reporter, at 10 µM, stronger effect = higher value
[8] = inhibitors of poly I:C-induced TLR3 signaling, primary screen, cell-based, poly I:C stimulus, luciferase, 10K MLSCN set (AID 602277;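 active means inhibition of the reporter signal at or above 50%; inactive means inhibition below 50%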); conditions: HEK293-TLR3 RL24 IRF3 luciferase reporter, at 10 µM, stronger effect = higher value

SMILES	cell count [1]	inhibition [1]	inhibition of aggregation [2]	nuclei count [2] [%]	inhibition [3]	nuclei count [3] [%]	fluorescence slope [4]	NADPH fluorescence slope [5]	slope [6]	inhibition [7]	inhibition [8]
O=C(c1cc(S(=O)(=O)N2CCOCC2)ccc1F)N1CCCc2ccccc21	555	-26.9% (inactive)	-9.6% (inactive)	102	-44.9% (inactive)	140	-0.382 (inactive)	-4.2e-05 (inactive)	0.00518 (inactive)	12.6% (inactive)	27.4% (inactive)
CC(Sc1nnnn1C)C(=O)Nc1ccc(Oc2ccccc2)cc1 (centres undefined)	354	0.5% (inactive)	-25.9% (inactive)	105	-72.3% (inactive)	125	-0.505 (inactive)	-2.8e-05 (inactive)	0.00778 (inactive)	-8.41% (inactive)	-9.23% (inactive)
Cc1ccc(C(C(=O)NC(C)(C)C)N(C(=O)c2csnn2)c2cccc(F)c2)o1 (centres undefined)	357	4.3% (inactive)	7.8% (inactive)	93.7	-33.5% (inactive)	81.8	-0.492 (inactive)	8.2e-06 (inactive)	0.00622 (inactive)	8.19% (inactive)	20.7% (inactive)
O=C(Cn1nnc2ccccc2c1=O)NC1CCCc2ccccc21 (centres undefined)	485	-2.9% (inactive)	-0.1% (inactive)	108	10.6% (inactive)	92.5	-0.486 (inactive)	-1.6e-05 (inactive)	0.00524 (inactive)	17% (inactive)	25% (inactive)
CCN1CCN(c2ncc(C(=O)N3CCN(c4ccccc4OC)CC3)c3ccccc23)CC1	315	-2.5% (inactive)	0.9% (inactive)	97.8	13.2% (inactive)	96.4	-0.466 (inactive)	-4.4e-05 (inactive)	0.00623 (inactive)	0.246% (inactive)	31.7% (inactive)
CCC(=O)N1CCc2cc(S(=O)(=O)CCC(=O)Nc3ccc(F)c(F)c3)ccc21	571	5.2% (inactive)	6.1% (inactive)	96	-68.8% (inactive)	111	-0.423 (inactive)	-1.2e-05 (inactive)	0.00293 (inactive)	-11.6% (inactive)	-3.44% (inactive)
CCC(C(=O)OCC(=O)Nc1c(C)n(C)n(-c2ccccc2)c1=O)c1ccccc1 (centres undefined)	640	6.8% (inactive)	5.9% (inactive)	89.5	-53% (inactive)	122	-0.539 (inactive)	5.3e-06 (inactive)	0.00674 (inactive)	7.71% (inactive)	15.4% (inactive)
CC(NS(=O)(=O)c1ccc(F)cc1)C(c1cccs1)N1CCN(C)CC1 (centres undefined)	390	-3.7% (inactive)	-11.1% (inactive)	104	-0.8% (inactive)	105	-0.38 (inactive)	-5.1e-05 (inactive)	0.00473 (inactive)	0.176% (inactive)	33% (inactive)
Cn1c(=O)c2c([nH]c(=O)n2C)n(C)c1=O	364	1.7% (inactive)	2.6% (inactive)	104	16.9% (inactive)	101	-0.435 (inactive)	-0.000114 (inactive)	0.00554 (inactive)	18% (inactive)	20.1% (inactive)
O=C(CN1CCN(Cc2ccccc2)CC1)Nc1ccc(Cl)cn1	615	-12.7% (inactive)	19.3% (inactive)	81.8	-26% (inactive)	92	-0.502 (inactive)	-2.1e-05 (inactive)	0.00402 (inactive)	17.4% (inactive)	29.5% (inactive)
CCOc1ccc(-c2nnn(CC(=O)N3CCN(c4ccc(F)cc4)CC3)n2)cc1OCC	583	-9.5% (inactive)	-17.1% (inactive)	119	25% (inactive)	101	-0.642 (inactive)	-1.5e-05 (inactive)	0.00403 (inactive)	16.8% (inactive)	14% (inactive)
O=C(Nc1nc2c(s1)CCc1ccccc1-2)c1cccs1	637	-3.6% (inactive)	-9.4% (inactive)	115	30.8% (inactive)	86.1	-0.361 (inactive)	1.5e-05 (inactive)	0.00613 (inactive)	12.8% (inactive)	-8.29% (inactive)
CC1=C(C(=O)Nc2ccccc2)C(c2cccs2)C(C#N)=C(SCC#N)N1 (centres undefined)	713	-16.4% (inactive)	27.1% (inactive)	77.7	34.7% (inactive)	99.1	-0.525 (inactive)	-6.3e-05 (inactive)	0.00547 (inactive)	-25.9% (inactive)	-5.98% (inactive)
CC(=O)c1cccc(NS(=O)(=O)c2ccc3c(c2)oc(=O)n3C)c1	299	-9% (inactive)	0.5% (inactive)	119	-52% (inactive)	117	-0.437 (inactive)	-2.3e-05 (inactive)	0.00511 (inactive)	6.35% (inactive)	2.39% (inactive)
